{"source": "the supplement of paper PMC7156485", "note": "Where “and” joins values, the source holds several entries; their conditions need not be identical. Equal values may be shown once. Values without a mark were called inactive.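 Further: TDF is a line of transformed human dermal fibroblasts of mesenchymal origin.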", "data": [{"test_system": "TDF", "assay": "H1.0 immunofluorescence intensity relative to DMSO (% of DMSO); higher = stronger H1.0 induction, active = 120 or more", "details": "concentration: 10 µM; 24 h", "summary_of_the_method": "(§1)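 Compounds were applied at 10 µM for 24 h at 37 °C, in triplicate, to HCC1569 and TDF cells. The cells were then fixed and stained for H1.0, and nuclei were counterstained with DAPI. Nuclear H1.0 intensity or cell number is reported relative to the plate control as a percent, taking the median of replicates. Smoothing for positional effects was applied to HCC1569 values only.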", "values": [{"molecule": "CCOc1cc(N2CCC(O)CC2)ccc1Nc1ncc2c(n1)N(C)c1ccccc1C(=O)N2C", "H1.0 immunofluorescence intensity": 117}, {"molecule": "Cl.Fc1cccc(CN(C2=NCCN2)c2c(Cl)cccc2Cl)c1", "note": "[IMID-4F hydrochloride]", "H1.0 immunofluorescence intensity": 102}, {"molecule": "COc1ccc(-c2cc(=O)c3c(O)c(OC)c(OC)cc3o2)cc1O", "H1.0 immunofluorescence intensity": 102}, {"molecule": "C[C@]12CCC(=O)C=C1CC[C@@H]1[C@@H]2[C@@H](O)C[C@@]2(C)[C@H]1CC[C@]2(O)C(=O)COC(=O)CCC(=O)[O-].[Na+]", "H1.0 immunofluorescence intensity": 82.3}, {"molecule": "COc1c(N2CC3CCCNC3C2)c(F)cc2c(=O)c(C(=O)O)cn(C3CC3)c12.Cl", "note": "(centres undefined) [Moxifloxacin.HCl]", "H1.0 immunofluorescence intensity": 96.7}, {"molecule": "CCCCCC(O)C=CC1C(O)CC2CC(=CCCCC(=O)O)CC21", "note": "(centres undefined) [Carbacyclin]", "H1.0 immunofluorescence intensity": 94.8}, {"molecule": "c1cc(OCCN2CCCCC2)cc(-c2n[nH]c3ccc(-c4ncn[nH]4)cc23)c1", "H1.0 immunofluorescence intensity": 84.6}, {"molecule": "N#CC(=C(N)Sc1ccccc1N)C(C#N)=C(N)Sc1ccccc1N", "H1.0 immunofluorescence intensity": "94 and 88.9"}, {"molecule": "CCCn1c(=O)c2[nH]c(C3CCCC3)nc2n(CCC)c1=O", "note": "[8-Cyclopentyl-1,3-dipropylxanthine]", "H1.0 immunofluorescence intensity": 99.5}]}, {"test_system": "HCC1569", "assay": "H1.0 immunofluorescence intensity relative to DMSO (% of DMSO); higher = stronger H1.0 induction, active = 140 or more", "details": "concentration: 10 µM; 24 h", "summary_of_the_method": "as §1", "values": [{"molecule": "O=C(O)C(O)C(O)C(=O)O.O=C(c1ccc(F)cc1)C1CCN(CCn2c(=O)[nH]c3ccccc3c2=O)CC1", "note": "[Ketanserin tartrate]", "H1.0 immunofluorescence intensity": 104}, {"molecule": "CCN1CCCC1CNC(=O)c1cc(S(=O)(=O)CC)c(N)cc1OC", "note": "(centres undefined) [Amisulpride]", "H1.0 immunofluorescence intensity": 96.7}, {"molecule": "Cl.NC1(C(=O)O)CC1", "note": "[1-Aminocyclopropanecarboxylic acid hydrochloride]", "H1.0 immunofluorescence intensity": 100}, {"molecule": "O=C(NC(CO)C(O)c1ccc([N+](=O)[O-])cc1)C(Cl)Cl", "note": "(centres undefined) [Chloramphenicol]", "H1.0 immunofluorescence intensity": 112}, {"molecule": "COc1ccc(Cl)cc1C(=O)NCCc1ccc(S(=O)(=O)NC(=O)NC2CCCCC2)cc1", "note": "[Glyburide]", "H1.0 immunofluorescence intensity": 109}, {"molecule": "CCCn1c(=O)[nH]c(=O)c2[nH]cnc21", "note": "[3-n-Propylxanthine]", "H1.0 immunofluorescence intensity": 101}, {"molecule": "CS(=O)(=O)O.Cc1ccc(N(CC2=NCCN2)c2cccc(O)c2)cc1", "note": "[Phentolamine mesylate]", "H1.0 immunofluorescence intensity": 99.6}, {"molecule": "CC(=O)NC(Cc1c[nH]c2ccccc12)C(=O)OCc1cc(C(F)(F)F)cc(C(F)(F)F)c1", "note": "(centres undefined)", "H1.0 immunofluorescence intensity": 90.8}, {"molecule": "CC1(C)CCC(C)(C)c2cc(C3(c4ccc(C(=O)O)cc4)OCCO3)ccc21", "H1.0 immunofluorescence intensity": 92.2}, {"molecule": "CC[C@H](NC(=O)c1c(O)c(-c2ccccc2)nc2ccccc12)c1ccccc1", "H1.0 immunofluorescence intensity": 107}, {"molecule": "C[N+](C)(C)CCC(=O)c1cccc2ccccc12.[I-]", "note": "[2-(alpha-Naphthoyl)ethyltrimethylammonium iodide]", "H1.0 immunofluorescence intensity": 91.6}, {"molecule": "COc1cc2c(cc1CC=C(C)C)C(=O)CC(c1ccc(O)cc1)O2", "note": "(centres undefined) [Bavachinin A]", "H1.0 immunofluorescence intensity": 96.7}, {"molecule": "CC[C@H](C)C(=O)O[C@H]1C[C@H](O)C=C2C=C[C@H](C)[C@H](CC[C@@H](O)C[C@@H](O)CC(=O)[O-])[C@H]21.[Na+]", "H1.0 immunofluorescence intensity": 98.1}, {"molecule": "CC1(C)CNc2cc(NC(=O)c3cccnc3NCc3ccncc3)ccc21", "note": "[Motesanib]", "H1.0 immunofluorescence intensity": 106}, {"molecule": "COCCc1ccc(OCC(O)CNC(C)C)cc1", "note": "(centres undefined) [Metoprolol]", "H1.0 immunofluorescence intensity": 104}, {"molecule": "CON=C(C(=O)NC1C(=O)N2C(C(=O)[O-])=C(CSc3nc(=O)c([O-])nn3C)CSC12)c1csc(N)n1.[Na+].[Na+]", "note": "(centres undefined) [Ceftriaxone sodium]", "H1.0 immunofluorescence intensity": 94}, {"molecule": "COc1cc(C=Cc2ccccc2)oc(=O)c1", "note": "[5,6-Dehydrokawain]", "H1.0 immunofluorescence intensity": 92.6}, {"molecule": "O=c1cc(-c2ccc(O)c(O)c2)oc2cc(O)cc(O)c12", "note": "[Luteolin]", "H1.0 immunofluorescence intensity": 120}, {"molecule": "O=C(Nc1ccc(Oc2ccnc3[nH]ccc23)c(F)c1)c1cccn(-c2ccc(F)cc2)c1=O", "H1.0 immunofluorescence intensity": 111}, {"molecule": "CC(O)(P(=O)([O-])O)P(=O)([O-])O", "note": "[Etidronate]", "H1.0 immunofluorescence intensity": 111}, {"molecule": "Cl.NO", "note": "[Hydroxylamine hydrochloride]", "H1.0 immunofluorescence intensity": 89.7}, {"molecule": "N#CC(=Cc1ccc(O)c(O)c1)C(=O)c1ccc(O)c(O)c1", "note": "[Tyrphostin AG 538]", "H1.0 immunofluorescence intensity": "190 (active)"}, {"molecule": "COc1cc2c(Nc3ccc(NC(=O)c4ccccc4)cc3)ncnc2cc1OCCCN1CCOCC1", "H1.0 immunofluorescence intensity": "151 (active)"}, {"molecule": "COc1c(N2CCNC(C)C2)c(F)cc2c(=O)c(C(=O)O)cn(C3CC3)c12", "note": "(centres undefined) [Gatifloxacin]", "H1.0 immunofluorescence intensity": 107}, {"molecule": "NS(=O)(=O)c1cc(C(=O)O)c(NCc2ccco2)cc1Cl", "note": "[Furosemide]", "H1.0 immunofluorescence intensity": 100}, {"molecule": "COCCOC(=O)C1=C(C)NC(C)=C(C(=O)OCC=Cc2ccccc2)C1c1cccc([N+](=O)[O-])c1", "note": "(centres undefined) [Cilnidipine]", "H1.0 immunofluorescence intensity": 111}, {"molecule": "CCC(C(=O)C(C)C(O)C(C)CCc1ccc(C)c(O)c1C(=O)[O-])C1OC(CC)(C2CCC(O)(CC)C(C)O2)CC1C.[Na+]", "note": "(centres undefined) [Lasalocid A]", "H1.0 immunofluorescence intensity": 94.6}, {"molecule": "Cc1nc(C(=O)N2CCC[C@H]2Cc2nnc(-c3ccccc3)o2)c(-c2ccccc2F)s1", "H1.0 immunofluorescence intensity": 95.5}, {"molecule": "CCCCCCCCC=CCCCCCCCCCCCC(=O)O", "note": "[13(Z)-Docosenoic acid]", "H1.0 immunofluorescence intensity": 102}, {"molecule": "Cc1cccc(Nc2cc(Cl)nc(SCC(=O)O)n2)c1C", "H1.0 immunofluorescence intensity": 97.6}, {"molecule": "CC1=C(CC(=O)O)c2cc(F)ccc2C1=Cc1ccc(S(C)=O)cc1", "note": "(centres undefined) [Sulindac]", "H1.0 immunofluorescence intensity": 100}, {"molecule": "CCOc1cc(N2CCC(O)CC2)ccc1Nc1ncc2c(n1)N(C)c1ccccc1C(=O)N2C", "H1.0 immunofluorescence intensity": "169 (active)"}, {"molecule": "Cl.Fc1cccc(CN(C2=NCCN2)c2c(Cl)cccc2Cl)c1", "note": "[IMID-4F hydrochloride]", "H1.0 immunofluorescence intensity": 134}, {"molecule": "COc1ccc(-c2cc(=O)c3c(O)c(OC)c(OC)cc3o2)cc1O", "H1.0 immunofluorescence intensity": 139}, {"molecule": "C[C@]12CCC(=O)C=C1CC[C@@H]1[C@@H]2[C@@H](O)C[C@@]2(C)[C@H]1CC[C@]2(O)C(=O)COC(=O)CCC(=O)[O-].[Na+]", "H1.0 immunofluorescence intensity": 103}, {"molecule": "COc1c(N2CC3CCCNC3C2)c(F)cc2c(=O)c(C(=O)O)cn(C3CC3)c12.Cl", "note": "(centres undefined) [Moxifloxacin.HCl]", "H1.0 immunofluorescence intensity": 97.9}, {"molecule": "CCCCCC(O)C=CC1C(O)CC2CC(=CCCCC(=O)O)CC21", "note": "(centres undefined) [Carbacyclin]", "H1.0 immunofluorescence intensity": 100}, {"molecule": "c1cc(OCCN2CCCCC2)cc(-c2n[nH]c3ccc(-c4ncn[nH]4)cc23)c1", "H1.0 immunofluorescence intensity": 115}, {"molecule": "N#CC(=C(N)Sc1ccccc1N)C(C#N)=C(N)Sc1ccccc1N", "H1.0 immunofluorescence intensity": "108 and 98.1"}, {"molecule": "CCCn1c(=O)c2[nH]c(C3CCCC3)nc2n(CCC)c1=O", "note": "[8-Cyclopentyl-1,3-dipropylxanthine]", "H1.0 immunofluorescence intensity": 93.7}]}]}
